The campaign covered roughly 370,000 compounds. About 2,400 (0.65%) were called active.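 Rule for the calls: active = inhibition above the screen-wide mean plus 3 SD (cut at about 13% in these data); inactive = the rest.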 The entries come from a sample that favours actives as a whole.

The subject of the test is HIV-1 integrase (with human LEDGF/p75). Description: blockers of LEDGF/p75-dependent integrase strand transfer – biochemical, TR-FRET, high throughput, primary screen (AID 743269).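 Note: signal is the Cy5 over europium emission ratio at 671 and 618 nm; 0% = plate median of compound wells.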 Particulars: TR-FRET IN-LEDGF/p75 DNA integration, Eu/Cy5; at 3.7 µM; stronger effect = higher value.
Turning to `NS(=O)(=O)c1cccc(NC(=O)COC(=O)/C=C/c2ccco2)c1`, the inhibition is -1.8% (inactive).

As for `COC(=O)[C@]12C[C@H](CC(=O)NCc3ccccc3)C(=O)N(CCC3=CCCCC3)C1=C[C@H](C(C)C)O[C@@H]2C1CC1`, the inhibition is -3.27% (inactive).

For the molecule `CC1(C(=O)NS(=O)(=O)c2ccc(C#N)cc2)CCN1C(=O)c1ccc(C2CCCCC2)cc1` (stereo not drawn), the inhibition is -1.93% (inactive). Next, `COC(=O)C1CN(Cc2cn(Cc3ccc(F)cc3)nn2)CCS(=O)(=O)N1Cc1ccc(Cl)cc1` (stereo not drawn): 0.07% (inactive); `CC(CN1CCOCC1)OC(=O)c1ccc(C(C)(C)C)cc1` (stereo not drawn): 2.54% (inactive); `O=C(NC1CCC1)c1ccc(C#Cc2cccc(F)c2)c[n+]1[O-]`: -0.89% (inactive). For `CC(=O)c1nc2ccccc2n1Cc1ccccc1` the value was 22.6% (active); for `O=C(COC(=O)c1cc(S(=O)(=O)N2CCOCC2)ccc1F)NC1CC1`, 1.33% (inactive); for `CCn1c(SCC(C)=O)nc2sc3c(c2c1=O)CCCC3`, 4.15% (inactive). For `O=C(CSc1nnc(COc2ccccc2)n1Cc1ccco1)c1ccc2ccccc2c1` the value was 1.68% (inactive).

As for `CC(=O)N1CCc2cc(S(=O)(=O)NCCC(=O)N3CCCC3)ccc21`, the inhibition was -3.8% (inactive). Next, `COC(=O)[C@@]12CCCCC=C1N(CCc1ccc(Cl)cc1)C(=O)[C@H]2CC(=O)NCc1ccc(OC)c(OC)c1`: 2.21% (inactive). In the case of `Cc1cc(Oc2ccc(Cl)cc2)nc(SCC(=O)c2ccccc2)n1`, the inhibition is 35.9% (active). Next, `Cc1ccc(C(=O)N(Cc2ccccn2)CC2CCCO2)cc1` (stereo not drawn): -1.5% (inactive). For `CCc1c(-c2ccccc2)nc(N)c(C#N)c1-c1cccs1` the value was 0.5% (inactive); for `Cc1ccccc1NC(=O)Cn1nnc(-c2ccccc2F)n1`, 3.47% (inactive); for `COc1ccc(C2CC(c3cccs3)=NN2C(=O)COC(=O)c2cc3ccccc3cc2O)cc1OC` (stereo not drawn), 23% (active).

Take `CC(=O)O[C@H]1CC[C@@]2(C)[C@@H](CC[C@@H]3[C@@H]2CC[C@]2(C)[C@@H](C(C)(C)O)C[C@@H]32)C1`: the inhibition is 0.72% (inactive). On to `O=C(CSc1nc2ccccc2s1)NN=Cc1ccc(O)cc1O`, for which the inhibition was -3.78% (inactive).

With `CC(C)CNc1cccc2c1S(=O)(=O)N(Cc1cn(Cc3ccccc3C(F)(F)F)nn1)Cc1ccccc1O2`, the inhibition is -0.84% (inactive). Next, `O=C(CSc1nnc(COc2ccccc2)n1-c1ccc(Cl)cc1)Nc1ccc2c(c1)OCO2`: -1.91% (inactive); `CCCCOCCCNC(=O)C[C@H]1C[C@@]2(C(=O)OC)C(=C[C@H](C(C)(C)C)O[C@@H]2C)N(CCc2ccc(OC)c(OC)c2)C1=O`: 2.16% (inactive); `Cc1ccc(C(=O)NC(=S)Nc2ccc3[nH]c(=O)[nH]c3c2)cc1C`: 16.7% (active). Turning to `Cc1ccc(C2=CCN(C)C(=O)N2c2ccc(Cl)cc2)cc1`, the inhibition was 0.69% (inactive).

Regarding `CN(C(=O)COC(=O)c1cc(-c2ccco2)nc2ccccc12)C1CCS(=O)(=O)C1` (stereo not drawn), the inhibition is 30.7% (active). Next, `O=C1Nc2ccccc2OC1CC(=O)N1CCCCCCC1` (stereo not drawn): 0.2% (inactive). Next, `COC(=O)c1cc(S(=O)(=O)N2CCN(C(=O)C3CCCO3)CC2)cn1C` (stereo not drawn): 8.59% (inactive); `COc1ccc(CSc2nnc(SCC(=O)Nc3ccccc3C(F)(F)F)s2)cc1`: -4.35% (inactive). Next, `CC(C)(C)NC(=O)C(c1cccnc1)N(C(=O)c1cnco1)c1ccc(C(C)(C)C)cc1` (stereo not drawn): 0.93% (inactive). Turning to `Cc1ccc(-n2c(COc3ccccc3)nnc2SCC(=O)Nc2ccc3c(c2)OCCO3)cc1`, the inhibition is -2.45% (inactive). With `Cc1ccc(NC(=O)Cc2cccc(F)c2)c(S(=O)(=O)N2CCOCC2)c1`, the inhibition was 1.83% (inactive). Take `CC(C)C(C#CC1CC1)N(Cc1ccc2c(c1)OCO2)C(N)=NC(=O)/C=C/c1cccc(C(F)(F)F)c1` (stereo not drawn): the inhibition was -0.12% (inactive). For `CCOC(=O)[C@@]12CN(C(=O)OC(C)(C)C)CC=C1N(Cc1ccc(OC)cc1)C(=O)[C@H]2CC(=O)NCc1ccc(OC)c(OC)c1` the value was -2.96% (inactive); for `COc1cccc(N2CCN(CC(=O)N(C)Cc3ccc(F)cc3)CC2)c1`, -2.54% (inactive); for `Cc1sc2nc(SCC(N)=O)n(C)c(=O)c2c1C`, 1.58% (inactive). Next, `O=C(O)CCC(=O)Nc1ccc(N2CCOCC2)cc1`: 17.1% (active); `CCOC(=O)c1csc(NC(=O)C2CCCN(S(=O)(=O)c3ccc(Cl)s3)C2)n1` (stereo not drawn): 3.42% (inactive); `Cn1c(SCC(=O)N2CCCC2)nnc1-c1ccc2c(c1)OCO2`: 0.18% (inactive). As to `Cc1ccc(Cn2cc(CN3[C@@H](CC(C)C)COc4ccc(Cl)cc4S3(=O)=O)nn2)cc1`, the inhibition is 1.01% (inactive).

Take `O=C(N1CCOCC1)N1CC[C@H]2[C@H](CCCN2Cc2ccc(F)cc2)C1`: the inhibition is 3% (inactive). On to `Clc1ccc(-n2c(COc3ccccc3)nnc2SCc2nc3ccccc3[nH]2)cc1`, for which the inhibition is -0.48% (inactive).

With `COc1ccc(-c2cc(-c3nnc(SCC(=O)Nc4cccc5ccccc45)n3N)[nH]n2)cc1`, the inhibition is -3.91% (inactive). For `CCOC(=O)c1ccc(Nc2cc3ccccc3c(=O)[nH]2)cc1` the value was 15.5% (active). For `O=C(CNS(=O)(=O)c1ccccc1F)N1CCN(c2ccccn2)CC1` the value was -3.63% (inactive); for `O=S(=O)(c1cc(Cl)ccc1Cl)N1CCN(Cc2ccco2)CC1`, -3.53% (inactive); for `CCOC(=O)c1c(C)[nH]c2c1-c1ccccc1C(=O)C2=O`, 35% (active). Consider `COc1cc(-c2nnc(NC(=O)CS(=O)(=O)c3ccc(Cl)cc3)o2)cc(OC)c1OC`, for which the inhibition is 15.4% (active). As to `O=C(NNC(=O)c1ccccc1O)c1ccccc1O`, the inhibition is 27.2% (active). In the case of `O=C(OC1CC2CC1[C@H]1CCCCN1C2=O)N1CCOCC1` (stereo partly drawn), the inhibition was -2.09% (inactive).

Regarding `N[C@@H](Cc1ccccc1)C(=O)N1CCC[C@@H]1C(=O)N1CCC2CCN(S(=O)(=O)c3ccccc3)CC21` (stereo partly drawn), the inhibition is 3.42% (inactive).

Consider `COP(=O)(O)CNC(=O)OCc1ccccc1`, for which the inhibition was 2.52% (inactive). In the case of `O=C(Nc1ccc(Br)cc1)OCCN1C(=O)CCC12CCC(c1ccccc1)CC2` (stereo not drawn), the inhibition was -0.45% (inactive). In the case of `O=C(OCC(=O)N1CCN(c2ccccc2)CC1)c1ccc([N+](=O)[O-])s1`, the inhibition was 16.4% (active). Regarding `O=C(COC(=O)Cc1ccc(Br)cc1)Nc1ccc(N2CCOCC2)cc1`, the inhibition was -6.57% (inactive). Next, `COc1ccc(-c2c(C(C)=O)c(C)nc3sc4c(=O)n(-c5ccc(C)cc5)nnc4c23)cc1`: -0.97% (inactive). Take `O=C(NNC(=S)NC1CCCCC1)c1ccccc1Cl`: the inhibition was 0.05% (inactive).

For `CC(=O)OCCN1CCCC12CCC(c1ccccc1)CC2` (stereo not drawn), the inhibition was -3.46% (inactive). Next, `Cc1ccc(S(=O)(=O)/N=C(/Nc2ccc3[nH]c(=O)[nH]c3c2)c2ccccc2)cc1`: -0.12% (inactive). Take `FC(F)(F)c1cccc(Cn2ccc3ccc(-c4ccc5ccn(Cc6ccccc6)c5c4)cc32)c1`: the inhibition was 3.37% (inactive). As to `CCC(CO)Nc1cccc2c1S(=O)(=O)N(Cc1cn(Cc3ccccc3C(F)(F)F)nn1)Cc1ccccc1O2` (stereo not drawn), the inhibition is -2.25% (inactive). Next, `C/C(=N\NC(=O)c1cccc(N2CCCC2=O)c1)c1ccc(N)cc1`: -2.92% (inactive); `CSc1ccc(-c2c(C#N)c(N)nc3c2c(C)nn3-c2ccccc2)cc1`: -1.93% (inactive); `C[C@H](NC(=O)c1ccccc1Cl)C(=O)OCC(=O)N1CCN(c2ccccc2)CC1`: 1.43% (inactive). With `CCCn1c(C)cc(/C=C(\C#N)C(=O)OCC(=O)Nc2cc(OC)c(OC)c(OC)c2)c1C`, the inhibition was 4.46% (inactive). For the molecule `C=CC1=C(C(=O)O)N2C(=O)[C@@H](NC(=O)/C(=N\OCC(=O)O)c3csc(N)n3)[C@H]2SC1`, the inhibition was 19.9% (active). Take `Cc1nc2c(C(=O)NCc3cccs3)cnn2c(C)c1Cc1ccc(F)cc1`: the inhibition is -1.76% (inactive). For `Oc1cc(O)c2c(c1)OC(c1ccc(O)c(O)c1)C(O)C2` (stereo not drawn), the inhibition was 17.4% (active). As for `Cc1cccc2cc3c(N)c(C(=O)N4CCCc5ccccc54)sc3nc12`, the inhibition was 1.54% (inactive). Next, `Cc1csc(=O)n1CCC(=O)OCC(=O)Nc1ccc(N2CCOCC2)cc1`: 1.07% (inactive). For `COc1ccc(N2CCN(CCNS(=O)(=O)c3ccc(Cl)s3)CC2)cc1` the value was -1.84% (inactive); for `CCC(c1ccc(NC(=O)OC(C)(C)C)cc1)c1cc(OC)cc(OC)c1` (stereo not drawn), -0.14% (inactive); for `COC(=O)c1ccc(COc2ccc(/C=C/C(=O)c3ccc(OC)c(CSCC(=O)O)c3)cc2OC)cc1`, 1.77% (inactive). Next, `Cc1ccc(/C=C/C(=O)Nc2ccc([N+](=O)[O-])c(NC(=O)/C=C/c3ccc(C)o3)c2)o1`: 24.3% (active).

As for `COc1ccc(Cn2cc(CN3[C@@H](CC(C)C)COc4cc(Br)ccc4S3(=O)=O)nn2)cc1`, the inhibition was 3.34% (inactive). As to `CNC(=O)COc1ccc(S(=O)(=O)Nc2ccccc2)cc1`, the inhibition is -0.9% (inactive).

Regarding `CCCNC(=O)Nc1ccc2c(c1)C(=O)N(C)[C@H]1CC[C@H](CC(=O)NCC3CCCCC3)O[C@@H]1CO2`, the inhibition is -2.65% (inactive). `O=C(CN(C(=O)c1nsc(Cl)c1Cl)c1cccc(F)c1)NC1CCCC1`: the inhibition was -3.15% (inactive).

Take `Cc1ccc(CSc2nnc(SCC(=O)NN=Cc3cc(Br)ccc3F)s2)cc1`: the inhibition was 3.4% (inactive). Next, `CC(=O)Nc1ccc(C(=O)OCC(=O)Nc2ccc([N+](=O)[O-])cc2C(F)(F)F)cc1`: 1.78% (inactive); `Clc1ccc(C2=CSC3=Nc4cccc5cccc(c45)N23)cc1`: 37.2% (active); `O=C(Cn1c(=O)n(Cc2ccco2)c(=O)c2ccccc21)NCC1CCCO1` (stereo not drawn): 2.8% (inactive). With `CCOC(=O)CN1C(=O)C(O)(CC(=O)c2ccccn2)c2ccccc21` (stereo not drawn), the inhibition is 3.17% (inactive). Take `CCC(=O)Nc1ccc2c(c1)C(=O)N(C)[C@@H]1CC[C@@H](CC(=O)NCCc3ccccc3)O[C@H]1CO2`: the inhibition was -2.65% (inactive).

The record behind these values is PubChem BioAssay AID743269 (The Scripps Research Institute Molecular Screening Center, 2014).
